Drawing on PubChem BioAssay, this text covers z-score for 16 compounds.

Assay [1] is described as follows: A549 cell viability effects, profiling panel, calcein-AM fluorescence, 48 h, basal (AID 1162). The following applies: higher = more signal.
A short description of assay [2]: adipocyte viability effects, profiling panel, cell-based, 3T3-L1 adipocytes, calcein-AM fluorescence, 48 h, basal (AID 1163). Conditions: 3T3-L1 adipocytes viability, higher = more signal.
Assay [3] can be described thus: HepG2 cell viability effects, profiling panel, calcein-AM fluorescence, 48 h, basal (AID 1164). The following applies: higher = more signal.
The nature of assay [4]: MM1S cell viability effects, profiling panel, calcein-AM fluorescence, 48 h, basal (AID 1165).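 Note: viability of MM1S multiple myeloma cells under basal unstimulated conditions.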 The following applies: higher = more signal.
Assay [5] is described as follows: basal RPMI8226 viability, no added stimulus, profiling panel, cell-based, calcein-AM fluorescence, 48 h, PK04 Diversity Set (AID 1166).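 Note: cells grown under basal conditions without added stimulus.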 The following applies: RPMI8226 myeloma viability, higher = more signal.
Assay [6] is described as follows: basal HepG2 mitochondrial membrane potential changes, profiling panel, cell-based, JC-1 fluorescence, 24 h, 100 nL compound (AID 1167). Conditions: higher = more signal.
A short description of assay [7]: basal 3T3-L1 adipocyte mitochondrial potential changes, profiling panel, cell-based, JC-1 fluorescence, 3T3-L1 adipocytes, 24 h, 100 nL compound (AID 1168). The following applies: JC-1 mitochondrial fluorescence, higher = more signal, called active from +8 up or from −8 down.
A short description of assay [8]: basal RPMI8226 mitochondrial membrane potential changes, profiling panel, cell-based, JC-1 fluorescence, 24 h, 100 nL compound (AID 1169). The following applies: RPMI8226 myeloma, JC-1 mitochondrial potential fluorescence, higher = more signal.
The nature of assay [9]: basal MM1S mitochondrial membrane potential changes, profiling panel, cell-based, JC-1 fluorescence, 24 h, 100 nL compound (AID 1170). Conditions: higher = more signal.
Assay [10] in a line: A549 lung cancer cell viability effects, profiling panel, resazurin fluorescence, 24 h, PK04 Diversity Set (AID 1171). Conditions: higher = more signal, called active from +8 up or from −8 down.

Activity calls are given as the source filed them.
Note: test concentration not given here.

On to `CN(C)CCCNC(=O)[C@@H]1c2ccccc2C(=O)N(Cc2ccccc2Cl)[C@H]1c1ccc(CO)cc1`, for which the z-score in assay [1] was 0.904; in assay [2], 0.841; in assay [3], 0.112; in assay [4], -0.147; in assay [5], -0.872; in assay [6], 1.5. Further, the z-score in assay [7] is 0.517 (inactive); in [8] it was 0.114; in assay [9], 0.599; in assay [10], 0.508 (inactive).

Consider `COC(=O)Cn1c(C(=O)N(C)C)cc2c1C[C@H]1CN(C(=O)c3ccccc3)[C@@](Cc3ccc(F)cc3)(C(=O)OC)[C@@H]21`, for which the z-score was -0.0599 in [1]; -1.23 in [2]; 0.0845 in assay [3]; -1.38 in assay [4]; -1.58 in assay [5]; 0.0394 in assay [6]. Besides, the z-score in assay [7] is -0.53 (inactive); in [8], 0.446; in assay [9], -0.148; in assay [10], -0.421 (inactive).

As for `COc1ccc(CCN2C(=O)[C@@]3(Cc4ccccc42)c2ccccc2C(=O)N(Cc2ccccc2OC)[C@H]3c2ccc(CO)cc2)cc1`, the z-score in assay [1] was -0.391; in [2] it was 0.677; in assay [3], -0.264; in assay [4], -1.98; in assay [5], -0.996; in assay [6] it was 0.0826. For the same compound, the z-score in assay [7] is 0.16 (inactive); in assay [8], 0.718; in assay [9], 0.464; in [10], 0.271 (inactive).

Turning to `COC(=O)[C@@]1(Cc2ccccc2)[C@H]2c3cc(C(=O)N(C)C)n(CCc4ccc(O)c(OC)c4)c3C[C@H]2CN1C(=O)c1ccccc1`, the z-score in assay [1] is 0.0634; in assay [2] it was -0.121; in assay [3], 0.343; in assay [4], -1.32; in assay [5], -0.0242; in [6], -0.533. Moreover, the z-score was -0.9 (inactive) in [7], -0.665 in assay [8], -0.241 in assay [9] and 0.641 (inactive) in assay [10].

In the case of `O=C1NC(=O)C2C1C=CC(C(O)c1c(F)cccc1Cl)N2Nc1ccc(Cl)cc1Cl` (stereo not given), the z-score was -2.11 in [1]; 0.0772 in assay [2]; -2.82 in assay [3]; -3.64 in [4]; -1.39 in [5]; -3.44 in [6]. For the same compound, the z-score in assay [7] is -0.775 (inactive); in assay [8], -1.06; in [9], -1.46; in [10], -2.22 (inactive).

For `C=C(/C(=C/C[C@@H](OC(C)=O)c1cccc(OCCO)c1)c1cc(C(=O)OC)ccc1OC)C(C)C`, the z-score in [1] is -0.0413; in assay [2] it was 0.0983; in assay [3], -0.159; in assay [4], -0.881; in assay [5], -0.264; in assay [6], 1.86. Further, the z-score in assay [7] was -0.789 (inactive); in [8], 0.373; in assay [9] it was -0.682; in assay [10] it was 2.17 (inactive).

Turning to `C=CCOC(=O)[C@H]1[C@@H]2C(=O)O[C@@H](c3ccccc3)[C@@H](c3ccccc3)N2[C@@H](c2ccc(OCCOC(=O)[C@H]3C[C@H]4C(=O)N[C@@H](CC(C)C)C(=O)N4[C@H]3c3cccc(OCCO)c3)cc2)[C@]12C(=O)Nc1ccc(I)cc12`, the z-score in assay [1] is -0.681; in [2] it was 0.329; in [3], 0.281; in assay [4], -1.15; in assay [5] it was -0.0034; in [6], 1.69. Moreover, the z-score in assay [7] was 0.681 (inactive); in assay [8], -0.762; in assay [9], -0.7; in assay [10], -0.0975 (inactive).

As for `CN(C)CCCCNC(=O)[C@@H]1C[C@@H]2C(=O)N[C@@H](Cc3ccccc3)C(=O)N2[C@@H]1c1cccc(OCCO)c1`, the z-score in [1] is 1.74; in assay [2] it was 0.296; in assay [3], 1.13; in [4] it was -0.729; in [5], 0.573; in assay [6], 1.88. For the same compound, the z-score in assay [7] is 0.76 (inactive); in assay [8], -0.0777; in assay [9] it was 0.108; in [10] it was -0.0805 (inactive).

In the case of `COC(=O)[C@@]1(Cc2ccc(F)cc2)[C@H]2c3cc(C(=O)N4CCCC4)n(CCc4ccc(O)c(O)c4)c3C[C@H]2CN1C(=O)c1ccccc1`, the z-score in assay [1] is 0.863; in assay [2], -0.0428; in assay [3] it was 0.609; in assay [4], -3.48; in [5] it was -4.2; in [6], 0.54. The z-score in assay [7] is -0.461 (inactive); in assay [8] it was -0.788; in assay [9] it was -1.59; in assay [10], 0.0195 (inactive).

In the case of `COc1ccc(NC(=O)O[C@H]2[C@H](OC(=O)Nc3ccccc3)[C@H](OC(=O)Nc3ccccc3)[C@@H](OC)O[C@@H]2CO)cc1`, the z-score in assay [1] was -0.985; in assay [2] it was 0.998; in assay [3] it was -1.29; in assay [4], -2.7; in [5], -2.72; in [6], -0.186. Besides, the z-score was -0.0233 (inactive) in assay [7], -0.339 in assay [8], -0.261 in assay [9] and -1.44 (inactive) in [10].

Turning to `Cc1ccc(S[C@]2(C(=O)O)CC(=O)N(C3Cc4ccccc4C3)[C@@H]2c2ccc(CO)cc2)cc1`, the z-score in [1] is -0.197; in assay [2], 0.729; in assay [3] it was -0.574; in [4] it was -0.428; in assay [5] it was -2.56; in [6], 0.125. Moreover, the z-score in assay [7] is -0.58 (inactive); in [8], 0.522; in assay [9], 0.353; in assay [10] it was -0.831 (inactive).

`O=C1O[C@@H](c2ccccc2)[C@@H](c2ccccc2)N2[C@@H](c3ccccc3OCCO)[C@]3(C(=O)Nc4ccc(C#CCCO)cc43)[C@@H](C(=O)N3CCCCCCC3)[C@H]12`: the z-score in assay [1] was 0.22; in assay [2] it was 0.251; in assay [3] it was 0.717; in assay [4], -1.68; in [5], -4.14; in [6] it was 0.548. Moreover, the z-score in assay [7] is 0.363 (inactive); in assay [8] it was -1.11; in assay [9] it was -1.63; in assay [10], -0.184 (inactive).

On to `CC(C)N1C(=O)c2ccccc2[C@@H](C(=O)NC2CC2)[C@@H]1c1ccc(CO)cc1`, for which the z-score in assay [1] was 0.798; in [2], 0.774; in [3], 0.476; in assay [4], -0.0123; in assay [5] it was 0.282; in assay [6], 0.507. Further, the z-score in [7] was 0.319 (inactive); in assay [8], 0.108; in [9] it was 0.0665; in assay [10], 0.743 (inactive).

For `NC(=O)NCC#Cc1ccc2c(c1)[C@]1(C(=O)N2)[C@H](C(=O)NC[C@H](O)c2ccccc2)[C@H]2C(=O)O[C@H](c3ccccc3)[C@H](c3ccccc3)N2[C@@H]1c1ccc(OCCO)cc1`, the z-score in [1] is -0.313; in assay [2], 0.468; in assay [3], 0.0249; in assay [4] it was -0.254; in assay [5] it was 1.25; in assay [6], -2.05. Moreover, the z-score is -0.183 (inactive) in assay [7], -1.1 in [8], -0.642 in [9] and 0.818 (inactive) in assay [10].

On to `COCCCNC(=O)[C@@]1(Cc2ccccc2CN=[N+]=[N-])N=C(c2ccc(OCCCO)cc2)O[C@H]1c1ccccc1`, for which the z-score in assay [1] was -1.15; in assay [2] it was 0.759; in [3] it was -0.798; in assay [4] it was -2.93; in assay [5] it was -4.32; in assay [6], 0.331. Further, the z-score in [7] is -0.00801 (inactive); in assay [8] it was -1.25; in assay [9], -0.69; in [10], 0.385 (inactive).

With `COc1cc2c(cc1O)C(C)N(Cc1ccc([N+](=O)[O-])o1)CC2` (stereo not given), the z-score in [1] was 0.687; in assay [2], 0.831; in assay [3] it was -0.963; in assay [4] it was -1.21; in [5] it was -0.867; in assay [6], -2.09. The z-score is -0.741 (inactive) in assay [7], 0.105 in assay [8], -0.208 in assay [9] and -0.0799 (inactive) in assay [10].
